ChEMBL document CHEMBL4513216, “Probing the Open Global Health Chemical Diversity Library for Multistage-Active Starting Points for Next-Generation Antimalarials” (ACS Infect Dis, 2020)
The campaign covered roughly 68,000 compounds. About 2,700 (4%) showed an effect of 50% or more. The full list was thinned out, with strong results kept by preference.

System: Plasmodium berghei
Assay: Screen against P. berghei liver stage (PbLuc), transformed with Luciferase, at 2uM
Format: functional, HepG2
Details: tested at 2 uM

Row | SMILES | INHIBITION [%]
1 | COCCN(C)C[C@@H]1CN(C(=O)c2sc3ccccc3c2C)C[C@@H]1CO | 25.45
2 | CN(c1ccc(CNC(=O)c2ccc(O)nc2)cc1)C1CCCCC1 | 51.76
3 | CNC(=O)c1cccc(NCCOc2ccc(CC#N)cc2)c1C | 34.46
4 | Cc1cnc(CN(Cc2ccc(C#N)cc2F)C2CCN(C)C2)o1 (configuration not stated) | 60.84
5 | Cn1cc(CNC(=O)c2cc3c(s2)CCCCC3)cn1 | 36.66
6 | COc1cccc(CCC2CCCN(C(C)=O)C2)c1 (configuration not stated) | 79.21
7 | Cc1nc(NCc2nonc2C)cc(C(C)Cn2nc(C)c(C)c2C)n1 (configuration not stated) | 84.94
8 | CC(C)n1cc(N2CC(C(=O)N3CCCC3)CC2=O)cn1 (configuration not stated) | -69.99
9 | Cc1nc(CN2CCN(S(=O)(=O)N3CCCCC3)CC2)oc1C | 54.44
10 | O=C(O)c1cc(NS(=O)(=O)c2ccccc2F)ccc1N1CCSCC1 | -21.39
11 | Cc1cnc(C(=O)N2CCC3(CC2)CC(c2ccccc2)C(=O)N3)cn1 (configuration not stated) | -6.21
12 | COCCc1noc(CN2CC(C)(c3ccccc3)CCC2=O)n1 (configuration not stated) | -12.84
13 | CC(OCC1CC1)C(=O)N1CCCN(c2nc3ccccc3[nH]2)CC1 (configuration not stated) | -38.2
14 | COCCN1CCC(c2nc3cc(C)ccc3[nH]2)CC1 | 8.33
15 | C1CCC(c2nnc3sc(C4CCOC4)nn23)C1 (configuration not stated) | 4.12
16 | NC(=O)NCC(=O)N1CCC(c2cc(-c3ccccc3Cl)n[nH]2)CC1 | 39.65
17 | O=C1C(NS(=O)(=O)c2cc(F)cc(F)c2)CCN1Cc1ccccc1 (configuration not stated) | 23.92
18 | CCn1c(C)nnc1CN(C)C1CCN(Cc2c(C)noc2C)C1 (configuration not stated) | 4.72
19 | Cc1nc(CN(C)C2CCN(Cc3nnc(C4CC4)o3)C2)no1 (configuration not stated) | 49.01
20 | c1cncc(CNCCc2cccs2)c1 | -10.44
21 | COCCN1C(=O)[C@@H]2CC[C@H]1CN(C(=O)COc1ccc(F)c(Cl)c1)C2 | 38.83
22 | O=C(NC1CCN(c2ccccc2OC(F)F)C1)c1c[nH]nn1 (configuration not stated) | 31.3
23 | Cc1cnn(CCC(=O)N2CCCN(c3ccccc3C#N)CC2)c1 | -43.47
24 | COc1cc2c(nn1)CCN(Cc1noc(-c3ccccc3)n1)C2 | 0.12
25 | CCn1cc(CN2C[C@@H]3CC[C@H]2CN(C(=O)c2ccncc2)C3)cn1 | -23.16
26 | O=C(Cc1ccsc1)N1CCC2(CCCN(CC3CCOCC3)C2)C1 (configuration not stated) | 32.04

Row | SMILES | INHIBITION [%]
27 | Cc1ccc(CNCc2nnc3n2CCCC3C(F)(F)F)s1 (configuration not stated) | -73.29
28 | Cc1c(Br)cccc1C(=O)NCC1CCNCC1 | 5
29 | CC(C)CNC(=O)Nc1ccc(CN2CCOC2=O)cc1 | -15.92
30 | CN(C)C(=O)COC[C@H]1CC[C@@H]2[C@@H](CCN2Cc2ccccn2)O1 | 53.98
31 | CCCc1cc(C(=O)N2CCC3(CC2)CN(CCN(C)C)C(=O)O3)no1 | 28.73
32 | Cc1cnn(CC2CCCN2C(=O)c2ccc(-n3cccn3)nc2)c1 (configuration not stated) | -26.85
33 | CC(C)Cc1nc(CN2CCOC(Cn3cccn3)C2)no1 (configuration not stated) | -20.61
34 | CCc1cnc(CN(C(C)=O)C2CCN(CCc3ccncc3)C2)o1 (configuration not stated) | 17.31
35 | CCS(=O)(=O)N1C[C@@H]2CN(Cc3cccs3)CCO[C@@H]2C1 | -20.67
36 | COCCN1CCC12CCN(c1ncccn1)C2 (configuration not stated) | 30.96
37 | O=C(c1cc(-c2ccco2)nc2c(Cl)cccc12)N1C[C@H]2CNC[C@H]2C1 | 35.46
38 | Cc1cc(C)n(C2CCCN(C(=O)c3ccn(C)c(=O)c3)C2)n1 (configuration not stated) | -42.24
39 | Cc1ccc(Nc2nccc(C3CCN(CC(N)=O)C3)n2)nc1 (configuration not stated) | 85.75
40 | CN1[C@@H](C(=O)NCC2CC2)C[C@@H]2CN(Cc3ccoc3)C[C@@H]21 | 40.83
41 | Cc1ccc(C(=O)N2CCn3c(COCC4CC4)cnc3C2C)nc1 (configuration not stated) | -4.95
42 | Cc1cccc(-n2cc(C(=O)N3CCCC(n4cccn4)C3)nn2)c1 (configuration not stated) | 58.53
43 | Cc1nnsc1C(=O)NCc1cccnc1N(C)C | 6.17
44 | O=C(Nc1cnccn1)[C@@H]1C[C@H]2OCC[C@H]2N(Cc2ccsc2)C1 | 59.52
45 | CC(Cc1cn(CCc2nnn[nH]2)nn1)c1ccccc1 (configuration not stated) | 29.41
46 | COCCN(C)C(=O)Cn1cccc(OC)c1=O | -14.84
47 | NC(=O)C1CCN(CCCNC(=O)Nc2nccs2)CC1 | 28.14
48 | CN1CCCCC1c1ncc2c(n1)CCN(Cc1ccc(F)cc1)C2 (configuration not stated) | 19.06
49 | COc1cc(-c2nc3c([nH]2)CCCNC3=O)ccc1OC(C)C | -20.6
50 | O=C(CN1CCc2cncnc2C1)NCCOc1ccccc1 | 10.62
51 | O=C1CCC2(CCC(NC3CCOC3)CC2)N1Cc1ccncc1 (configuration not stated) | 56.76
52 | CC(C)c1nn(C)c(N(C)C)c1CNC1CCN(CC2CC2)CC1 | 10.61
